This note sets out measurements from the supplement of paper PMC6555819.

This test has as its system VDR:RXRa (NR concentration 270 nM, RXRa partner concentration 90 nM). In words: PBM binding z-score (relative to random genomic background probes); higher = stronger binding; sequences stand for … in GC…GCGATTGACAGCGTAGAATGAAGG
Here is the method: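 Protein-binding microarray (Agilent 4x180K custom design, double-stranded 60-nt probes: 5' GC cap, 34-nt variable region, 24-nt constant primer region; full probe sequence given). Purified or IVT nuclear receptor:RXRα heterodimers (3:1 NR:RXRα, mostly 270:90 nM) or homodimers were incubated for 1 h in PBS with 2% milk and no ligand, then detected with Alexa488 antibodies. Fluorescence from o1-orientation probes (~5 replicates averaged) was converted to z-scores against 500 random hg19 background probes. Variable regions are seed direct-repeat (DR0–DR5) sites, all their single-nucleotide variants and half-site ablations.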
The sequence CATCCAAGGTCAGCAGGTCAGTGAAAGCGACGTG returned a PBM binding z-score of 4.18.

As to ATCTCTAGGTAAGACTCGGTTCAGTGAAGAACGC, the PBM binding z-score came out at 1.05.

TCTAGTTCGTCAAAGGTCACACACTCGAAATGCG gave a PBM binding z-score of 5.77.

Regarding GCTATTAGTTGATAGGGCAACCGAATGATTCTCG, the PBM binding z-score is -0.195.

On to CTCGAAAGGTCGGTTGAGGTGAGTAGACGGATAA, for which the PBM binding z-score turned out to be 1.99.

TCTTGTTGATCAACAGGAGGTTAAGAAAGATCGA showed a PBM binding z-score of 0.368.

In turn, TCAGACAGATGAAGGTAACTCAGGTACGCAGTCG had a PBM binding z-score of 0.608.

The sequence ATCTCTAGGTAAGACTAAGTTCAGTGAAGAACGC yielded a PBM binding z-score of 1.7.

As for GCTCGGCGGACAAGGTCAGAGCTTTGTCCGTAGA, the PBM binding z-score stood at 0.376.

For the sequence TAGCCTAGGTCATACGGGCCAGTATAGTGTCGGC, the PBM binding z-score was 3.08.

CGAACGAGGGCATGCGTTGATAGCAAATGCCGAT: the PBM binding z-score is 0.672.

On to GCTTACGGGTCAAAGCTTATAGCATGAATAGAAT, for which the PBM binding z-score amounted to 3.36.

ACTCGGAGGACTAAGGTCAGAGCTACGCCAGTGA came in with a PBM binding z-score of 1.65.

Sequence CCTACTGGGCCACGAAAGGTCATTGGTTCAGTGA came in with a PBM binding z-score of 4.55.

As to CCTACTAGGCCAAGGTCATTGATCAGTCAAAGCA, the PBM binding z-score came out at 3.48.

On to GCATATAGGTAATACTAGGTGAAAGTCCGATTGT, for which the PBM binding z-score was 0.212.

The sequence TCATATAGGTAAAAGGTGACAGTCGGTGTGGTAA had a PBM binding z-score of 1.35.

TCGAGTAGGTTTCCAATGGGGCATTCAGCTTTCT: the PBM binding z-score was -0.464.

In turn, GGAACGAGGGCAAGTTGATAGTAGAGTTTGATGG registered a PBM binding z-score of 1.34.

The sequence GGAACGAGGCCATTCGAGTTGATAGCATGGCGAT yielded a PBM binding z-score of 1.43.

For CGTCCAAGGTCAAGGTCAGTGAAAGAGACTCGAA, the PBM binding z-score stood at 4.7.

Take CCTTACGGGTCACCGACAGGTTATAGCATTTGGA: the PBM binding z-score came to 4.44.

In turn, CCTATTGGGCCAAAAAGGTCATTGATGCCGATAA returned a PBM binding z-score of 5.02.

The sequence CCAAGTTGGTCAAGGTCACACACGCTATAGGTAC registered a PBM binding z-score of 4.79.

For CCGACTGGGACAAAGGTTACCATACTCAGTACGA, the PBM binding z-score came to 1.14.

With CCATACGGGTCACGAGGTTATAGCACGACGAGCG, the PBM binding z-score was determined as 5.02.

For the sequence ATATGTAGGTTACATCCGGGTCATTCATGCTATG, the PBM binding z-score worked out at 4.1.

Consider CAAACTAGGTCACGAAATGTCAAAGTCGAATGAC, for which the PBM binding z-score turned out to be 3.47.

As for CCTTACGGGCCACTCCAGGTTATAGCATCGGAGT, the PBM binding z-score was -0.25.

Sequence CCAACTAGGTCAAGGACAGTGAATCTCCGCACGC returned a PBM binding z-score of 1.16.

The sequence CAAACTAGGTCAAGGTCGAAGTCGGTTTGTGCCA displayed a PBM binding z-score of 3.27.

With ACAGACAGGAGATGAAGGTAACTCAGGCTATCAT, the PBM binding z-score was found to be 0.143.

Regarding ACAGACAGGTGAGTGAAGGTAACTCCGCTGGACG, the PBM binding z-score is -0.433.

As for GGAACGAGGGCATTTGAGTTGATAGCATGGCGAT, the PBM binding z-score was determined as 4.22.

Regarding AGTCAAAGCTCAGGACGAGGTAACGTAAAGCACG, the PBM binding z-score was -0.317.

ATCGAAAGGTCGACGAGGTGACTATACACCGTTT displayed a PBM binding z-score of 5.95.

TCTTGTACATCAGCAGGTTAAGAAAGCTGGCCAA returned a PBM binding z-score of 0.622.

As for CCTACTGGTCCACGAAAGGTCATTGATTCAGTGA, the PBM binding z-score was 4.24.

As for TGAATGAGGTTCTAAGATCAGGGAACGTTGCAAA, the PBM binding z-score is -0.428.

Regarding CGTCCAAGGTCAATGCTAGGTCAGTGTAAGCATT, the PBM binding z-score was 4.85.
